Screening data as filed in PubChem.
HCMV inh: blocks human cytomegalovirus replication | HFF cells, HCMV-luciferase reporter, 72 h; active compounds read low | activity change, negative = inhibition, % at 57.5 µM | 410,000 tested, 4.5% active | AID 1259415; in the data active = activity change below about -60%; inconclusive = no clear call, values can overlap the other calls; inactive = above about -39%; also: % is scaled to controls: 0 for no effect and ±100 for the full control effect
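Cell-based, HFFs, 1000 cells/well, 16 h 37C; cpds in DMSO + HCMV-luc, MOI 1 PFU/cell; 72 h 37C; OneGlo luminescence after 5 min RT; norm. to buffer vs Salinomycin 10uM.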
Shiga inhibitor: Shiga toxin inhibition; Vero cells, Shiga toxin protein synthesis inhibition reporter; inhibition, % at 38.7 µM; 290,000 tested, 9.2% active; in the data active = inhibition mostly above about 28%, no sharp cut-off; inactive = mostly below about 43%; also: 0% is about no effect
CHX counter: affects cycloheximide protein synthesis inhibition readout, counter-screen. 300,000 tested, 12% active. cell reporter, cycloheximide protein synthesis inhibition counterscreen. AID 2314. max response, %; in the data active = max response mostly above about 13%, no sharp cut-off; inactive = mostly below about 14%; also: read at 38.3 µM for the half of the compounds with a filed dose; 0% is about no effect
Pf growth 48h: P. falciparum growth inhibition at 48 hours (one generation); P. falciparum luciferase growth in erythrocytes, 48 h; Potency, µM (series often up to 28.7 µM), for the others: at the highest dose activity change, negative = inhibition, hits mostly inhibitors; 310,000 tested, 5.9% active; AID 504832; also: potency is read from the fitted curve at half-maximal effect; % is scaled to controls: 0 for no effect and ±100 for the full control effect
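Cell-based growth assay: transgenic P. falciparum expressing firefly luciferase, cultured in red cells within RPMI 1640 containing 0.5% w/v Albumax, 24 mM bicarbonate and gentamycin. A drop in luciferase activity indicates inhibition.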
Pf growth 96h: P. falciparum growth inhibition at 96 hours; P. falciparum luciferase reporter growth, 96 h; Potency, µM (doses to about 28.7 µM), inactives show top-dose activity change, negative = inhibition, hits mostly inhibitors; 320,000 tested, 6.9% active; AID 504834; also: potency is read from the fitted curve at half-maximal effect; % is scaled to controls: 0 for no effect and ±100 for the full control effect
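Two parasite generations (96 h, 37 C, 5% CO2) of compound exposure in infected erythrocytes (0.05% parasitemia, 2% hematocrit). Luciferase-reporter P. falciparum; decreased luminescence indicates inhibited growth, aimed at apicoplast-acting delayed death.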
The depositor's hits bear a star; ? = inconclusive; . = no result given; ! = a repeat was not active; [ ] = dose if it differs, or a comment. Only some compounds are listed: those with a hit (about 20% of all), similar ones and a draw of the others. Unless noted, calls follow the shape of the dose curve; as a rule, active = well fitted inhibition curve with a large enough effect; inconclusive = small, poorly fitted or top-dose-only effect, or another doubt; inactive = no such curve, though single readings can be large or run the other way.

SMILES | HCMV inh | Shiga inhibitor | CHX counter | Pf growth 48h | Pf growth 96h
Cn1c(=O)c2cc(NC(=O)OCCF)ccc2n1Cc1cccc(C(F)(F)F)c1 | -29.7 | . | . | . | .
Cc1ccccc1-n1c(-c2csc(C)c2C)n[nH]c1=S | -27.8 | 45.7* | 16.6* | 9.7% | 4.5%
COc1cccc(-c2nnc(NC(=O)c3ccc(Cl)s3)o2)c1 | -27.1 | -1.6 | 4.8 | ? | 11.7µM*
C/C=C/c1cccc(-c2nc(C(=O)N3CCOCC3)cc3c2[C@@H](CCO)N(C(=O)NC(C)C)C3)c1 | -12.8 | . | . | . | .
Cc1ccccc1NC(=O)CC(NCc1cccnc1)C(=O)O (centres undefined) | 15.8 | . | . | . | .
CC(C)(O)C#Cc1ccc(C(=O)N2CCN(c3ccc(Cl)cc3)CC2)cc1 | -26.5 | 2.2 | -2.5 | 8.6% | 6.57µM*
Cc1cccc(C)c1NC(=O)CSc1ncnc2nc[nH]c12 | -20.8 | -10.2 | -2.6 | 6.7% | 9.9%
CC(=O)c1ccc(NC(=O)/C(=C\c2ccc(F)cc2)NC(=O)c2ccco2)cc1 | 15.1 | -6.3 | -5.4 | -7.2% | 230.8%
COc1ccc(C(=O)/C=C/Nc2ccccn2)c(OC)c1 | 68.9 | 57.3* | 52.0* | 431.5% | 378.1%
Cc1cc(C(=O)CSc2nnc(-c3ccc(OC(F)F)cc3)o2)c(C)n1Cc1cccs1 | 1.5 | -4.2 | 1.2 | 7.0% | 30.4%
O=C(NC(=S)NCc1ccco1)c1cccc(Cl)c1 | -14.6 | -25.3 | 1.6 | ? | 69.0%
O=C(c1cc(-c2cccc(Cl)c2)on1)N1CCCCCC1 | 57.4 | 116.5* | 26.6* | 107.0% | 35.4%
CC/C(=N\Nc1ccccc1[N+](=O)[O-])c1ccc(O)cc1 | -1.8 | 58.3* | 23.1* | 23.8% | -10.1%
C[C@@H](Oc1ccccc1)c1nnn(Cc2ccccc2)c1-c1c([C@@H](C)Oc2ccccc2)nnn1Cc1ccccc1 | -72.4* | -3.9 | -3.1 | ? | 6.57µM*
COCCN(CCOC)c1nc(-c2ccc(Cl)cc2)nc2ccccc12 | ? | -22.7 | 7.3 | 0.0% | ?
Cc1cc(F)ccc1NC(=O)CCS(=O)(=O)c1cc2c3c(c1)CCN3C(=O)CC2 | 1.3 | . | . | . | .
CC(C)CC(=O)NC(=S)Nc1ccc(N2CCOCC2)cc1 | 42.2 | 48.0* | 24.2* | 39.0% | 46.6%
COc1ccc(C(=O)NC2CCCCCC2)cc1S(=O)(=O)N1CCCC1 | -62.5* | 7.0 | -2.1 | -24.2% | ?
COc1ccc(-c2nc(C(=O)NCC3CCCO3)cc3c2[nH]c2ccccc23)cc1 (centres undefined) | ? | -6.3 | -2.9 | 5.22µM* | 7.38µM*
O=C1c2ccccc2C(=O)C1Cc1cccc2ccccc12 | 37.4 | 66.1 | 20.2* | . | 18.8%
COc1cc(OC)c(NC2(c3ccccc3)C(=O)c3ccccc3C2=O)cc1Cl | -6.0 | . | . | . | .
C[C@@H]1CCCCO[C@H](CN(C)Cc2ccc(C(F)(F)F)cc2)[C@H](C)CN([C@@H](C)CO)C(=O)c2cc(NC(=O)Cc3ccccc3)ccc2O1 | -81.3* | . | . | . | .
O=C1NC2(C=Cc3c(ccc4ccccc34)O2)Oc2ccccc21 (centres undefined) | . | 84.1* | 31.2* | -1.7% | 2.6%
CCOC(=O)c1ccc(CN(Cc2ccc(Br)cc2)S(=O)(=O)c2cccc(Cl)c2C)cc1 | -6.4 | . | . | . | .
c1ccc(N2CCN(c3cnc4ccccc4n3)CC2)cc1 | 76.7 | 145.6* | 62.0* | . | 259.0%
SMILES | HCMV inh | Shiga inhibitor | CHX counter | Pf growth 48h | Pf growth 96h
O=C1N=C(O)CN1/N=C/c1ccc(-c2ccc([N+](=O)[O-])cc2)o1 | 14.3 | . | . | . | .
O=C(/C=C/c1ccccc1)c1ccccn1 | 27.2 | 83.8* | 38.1* | 40.4% | ?
Cc1cccc(S(=O)(=O)c2c(N)n(/N=C/c3ccco3)c3nc4ccccc4nc23)c1 | -28.1 | -12.0 | -1.0 | 8.28µM* | -18.6%[5.75 µM]
Cc1nn2c(nc(N3CCCCC3)c3ccccc32)c1C=O | ? | 17.8 | -4.0 | 3.29µM* | 5.22µM*
Cc1ccc2nc(-c3ccc(NC(=O)CN4CCN(C(=O)c5ccco5)CC4)cc3)sc2c1 | -12.4 | 135.5* | 42.8* | 2.33µM* | 1.47µM*
C/C(=N/Nc1nc(C)cc(C)n1)c1ccc(Br)cc1 | ? | . | -2.1 | ? | -34.4%
CC(C)COC(=O)/C(C#N)=C/c1c[nH]c2ccccc12 | -17.4 | 42.9 | 18.0* | 11.1% | 18.4%
O=C(COC(=O)COc1ccccc1[N+](=O)[O-])Nc1ccc2c(c1)OCO2 | 5.9 | . | . | . | .
CNC(=O)c1sc2nc(-c3ccc(OC)cc3)cn2c1C | 89.6 | 146.4* | 86.4* | . | 7.1%
Cc1cc(C)c2c(N)c(C(=O)Nc3ncc(C)s3)sc2n1 | -85.8* | -15.2 | -7.0 | -91.1% | 21.1%
COc1ccc(-n2c(=O)c3sc4ccccc4c3n(CC(=O)NC3CCCCC3)c2=O)cc1 | -4.6 | . | . | . | .
COc1ccc(S(=O)(=O)N2CCN(C(=O)Cc3cccs3)CC2)cc1 | -30.2 | -11.2 | -1.8 | 5.3% | -8.9%
CCOC(=O)c1[nH]c2ccc(OC)cc2c1C | 101.8 | 73.4* | 28.9* | 68.9% | 153.1%
O=C(C1CCC(CNS(=O)(=O)c2ccccc2)CC1)N1CCCCC1 (centres undefined) | 4.1 | 3.1 | -2.8 | -19.8% | ?
Nc1ccc2oc(=O)c(-c3ccccc3)cc2c1 | -17.9 | 56.0* | 36.4* | . | 52.9%
CC(=O)c1sc(NC(=O)c2ccc(Cn3cc(Br)cn3)o2)nc1C | 17.1 | -9.2 | -3.4 | 9.2% | 54.3%
CCOc1cc(S(=O)(=O)NCc2ccco2)c(OCC)cc1-n1cnnn1 | ? | 75.7* | 34.0* | -0.9% | ?
COCCCN(C(=S)Nc1c(C)cc(C)cc1C)C(C)c1ccccn1 (centres undefined) | 2.5 | -6.8 | -3.7 | -11.1% | -21.8%
CCOc1ccc(-c2cn(CCC#N)cn2)cc1 | -21.1 | 18.3 | 14.5* | 30.2% | 6.57µM*
CCc1ccccc1N(C)C(=O)Cn1cnc2sc(C)c(S(=O)(=O)N3CCC(C)CC3)c2c1=O | 4.4 | . | . | . | .
COc1ccc(C(CNC(=O)c2ccc(C)cc2)N2CCOCC2)cc1 (centres undefined) | 38.4 | . | . | . | .
Cc1ccccc1OCC(=O)NCC(c1ccc(Cl)cc1)N1CCOCC1 (centres undefined) | -38.5 | . | . | . | .
O=C(COC(=O)c1cc(=O)c2ccccc2o1)Nc1c(F)c(F)c(F)c(F)c1F | 26.2 | . | . | ? | 12.8%
C(=C\c1ccccc1)/CSc1ccccn1 | 5.8 | 92.6* | 72.7* | 142.5% | 59.6%
CCC1CCc2sc(C(=O)NCC(c3ccccc3OC)N3CCCC3)cc2C1 (centres undefined) | ? | . | . | 10.4µM* | 9.28µM*
CCCOc1ccc(F)cc1-c1cc(C(=O)NCCOC)[nH]n1 | -11.8 | . | . | . | .
O=C(NC(=S)Nc1ccc(N2CCOCC2)cc1)c1ccc(Cl)cc1 | -1.0 | 6.8 | 6.4 | 15.9% | 21.9%
